Measured values: PubChem BioAssay (NCATS)
Inconclusive results are not listed. Activity calls are given as the source filed them. Calls come from the whole dose curve; as a rule, active = well fitted cell-killing curve with a large enough effect; inconclusive = small, poorly fitted or top-dose-only effect, or effect the other way; inactive = no such curve, though single readings can be large or run the other way.
Potency is the fitted concentration of half-maximal effect.

Experiment: Quantitative High-Throughput drug screen in 47 multiple myeloma cell lines against the NCATS MIPE library collection: VP6_DJ cell viability assay (AID 1919867); note: nearly all actives have a fitted effect of over 40% in size
Details: ATP luminescence, 48 h; series mostly up to 45.8 µM; viability (% of DMSO): at the top concentration
Description: PI: Beverly A. Mock Ph.D.
Laboratory of Cancer Biology and Genetics,
Center for Cancer Research, National Cancer Institute,
National Institute of Health, Bethesda, Maryland
Drug resistance and disease progression are common in multiple myeloma (MM) patients, underscoring the need for new therapeutic combinations. […] We hypothesized that effective combinations would reduce MYC expression and enhance p16 activity. […] These preclinical data identify potentially useful drug combinations for evaluation in drug-resistant MM and reveal potential mechanisms of combined drug sensitivity.
Described herein is the primary MIPE qHTS used to cherrypick compounds. Validated compounds were then further tested for potential synergistic activiy.
[1] Peat TJ, Gaikwad SM, Dubois W, Gyabaah-Kessie N, Zhang S, Gorjifard S, Phyo Z, Andres M, Hughitt VK, Simpson RM, Miller MA, Girvin AT, Taylor A, Williams D, D'Antonio N, Zhang Y, Rajagopalan A, Flietner E, Wilson K, Zhang X, Shinn P, Klumpp-Thomas C, McKnight C, Itkin Z, Chen L, Kazandijian D, Zhang J, Michalowski AM, Simmons JK, Keats J, Thomas CJ, Mock BA. Drug combinations identified by high-throughput screening promote cell cycle transition and upregulate Smad pathways in myeloma. Cancer Lett. 2023 Aug 1;568:216284. doi: 10.1016/j.canlet.2023.216284. Epub 2023 Jun 24. PMID: 37356470; PMCID: PMC10408729.
SEQUENCE No. (e.g., 1, 2, 3, etc.); […] (e.g., Cells, Incubation, Reagent, etc.); VALUE and DESCRIPTION.
1; Cells; 5 uL; white, solid bottom 1536-well Greiner assay plate.
2; Compounds; 23 nL; Kalypsis pin tool (Wako USA) equipped with a 1536-well pin head to transfer to the assay plates.
3; Incubation; 48 hours; 37C incubation.
4; Reagent;5uL; CellTiter Glo (Promega).
5; Detector; 425V; Luminescence; Viewlux PerkinElmer.
NOTES (numbers refer to Sequence numbers above)
1. The cell-based screening methods employed in this study were like those previously published. Briefly, the corresponding myeloma cell lines were screened in 1,536-well plates with 500 cells, 5-uL per well for inhibition of cell viability (assessed by measuring ATP levels with CellTiterGlo).
2. NCATS MIPE 4.0 library of approved and investigational drugs were added using the Kalypsis pin tool. Wells treated with DMSO only for 100% viability and media only for 0% viability were used as controls.
3. The assay plates were covered and incubated for 48 hours in a 37C, 5% CO2 incubator with controlled humidity.
4. After 48 hours, CellTilter-GloTM luminescent substrate mix (Promega) reagent was added to the assay plate and plates we incubated for 5 min at room temperature.
5. Signal was measured as median relative luminescence units on a ViewLux (PerkinElmer) multiplate reader.
[1] Heske CM, Davis MI, Baumgart JT, Wilson K, Gormally MV, Chen L, Zhang X, Ceribelli M, Duveau DY, Guha R, Ferrer M, Arnaldez FI, Ji J, Tran HL, Zhang Y, Mendoza A, Helman LJ, Thomas CJ. Matrix Screen Identifies Synergistic Combination of PARP Inhibitors and Nicotinamide Phosphoribosyltransferase (NAMPT) Inhibitors in Ewing Sarcoma. Clin Cancer Res. 2017 Dec 1;23(23):7301-7311. doi: 10.1158/1078-0432.CCR-17-1121. Epub 2017 Sep 12. PMID: 28899971; PMCID: PMC6636827.
With `N#CC1(c2ccc(NC(=O)c3cccnc3NCc3ccncc3)cc2)CCCC1` the Potency was 14.8 µM (active). With `O=C(OCC#CCSc1nnc(-c2cccc3ccccc23)o1)c1cc2ccccc2s1` the “viability (% of DMSO)” value was 125% (inactive). With `O=C1NC(=O)C(=Cc2ccc3nccnc3c2)S1` the Potency was 4.57 µM (active). In the case of `O=c1c(-c2ccc(O)cc2)coc2cc(OC3O[C@H](CO)[C@H](O)[C@H](O)[C@H]3O)cc(O)c12` (stereo not given in full), the Potency is reported as 2.64 µM (active). For `CC1(C)CCC(CN2CCN(c3ccc(C(=O)NS(=O)(=O)c4ccc(NCC5CCOCC5)c([N+](=O)[O-])c4)c(Oc4cnc5[nH]ccc5c4)c3)CC2)=C(c2ccc(Cl)cc2)C1`, the Potency was 7.43 µM (active). For `COc1ccc2cccc(CCNC(C)=O)c2c1`, the Potency was 5.26 µM (active). For `O=c1cc(N2CCOCC2)oc2c(-c3cccc4c3sc3ccccc34)cccc12`, the Potency was 3.72 µM (active). In the case of `CC[C@H]1OC(=O)[C@H](C)[C@@H](O[C@H]2C[C@@](C)(OC)[C@@H](O)[C@H](C)O2)[C@H](C)[C@@H](O[C@@H]2O[C@H](C)C[C@H](N(C)C)[C@@H]2O)[C@](C)(O)C[C@@H](C)CN(C)[C@H](C)[C@@H](O)[C@]1(C)O`, the “viability (% of DMSO)” value is reported as 139% (inactive). With `CNC(=O)c1ccc2cc(C3(O)CCn4cncc43)ccc2c1` (stereo not given) the “viability (% of DMSO)” value was 120% (inactive). With `NC(CO)(CO)CCc1ccc(Sc2cccc(OCc3ccccc3)c2)cc1Cl` the Potency was 8.33 µM (active). In the case of `COc1cccc2c1CCCC2CCCN1CCN(C2CCCCC2)CC1` (stereo not given), the Potency is reported as 16.6 µM (active). For `N#CC(=C(N)Sc1ccccc1N)C(C#N)=C(N)Sc1ccccc1N`, the Potency was 20.9 µM (active). In the case of `COc1ccc2c(Oc3ccc(NC(=O)c4c(C)n(CC(C)(C)O)n(-c5ccccc5)c4=O)cc3F)ccnc2c1`, the Potency is reported as 11.8 µM (active). In the case of `CO[C@H]1C(=O)[C@]2(C)[C@@H](OC)C[C@H]3OC[C@@]3(OC(C)=O)[C@H]2[C@H](OC(=O)c2ccccc2)[C@]2(O)C[C@H](OC(=O)[C@H](O)[C@@H](NC(=O)OC(C)(C)C)c3ccccc3)C(C)=C1C2(C)C`, the Potency is reported as 0.001 µM (active). In the case of `OC[C@H]1O[C@@H](n2cnc3c2NC=NC[C@@H]3O)C[C@H]1O`, the Potency is reported as 14.8 µM (active). With `CCNc1cc(NC2CCC(O)CC2)nc(Nc2ccc3c(ccn3Cc3ccccc3)c2)n1` (stereo not given) the Potency was 23.5 µM (active). In the case of `CC(C)C[C@H](CC(=O)O)C(=O)N[C@@H](Cc1c[nH]c2ccccc12)C(=O)N[C@@H](C)c1ccccc1`, the “viability (% of DMSO)” value is reported as 153% (inactive). For `O=C(O)CCC1CCC(c2cc(F)ccc2F)(S(=O)(=O)c2ccc(Cl)cc2)CC1` (stereo not given), the Potency was 4.69 µM (active). For `Cc1nnc(C(C)C)n1C1C[C@H]2CC[C@@H](C1)N2CC[C@H](NC(=O)C1CCC(F)(F)CC1)c1ccccc1` (stereo not given in full), the Potency was 23.5 µM (active). In the case of `CCC(=O)O[C@]1(C(=O)CO)CC[C@H]2[C@@H]3CCC4=CC(=O)CC[C@]4(C)[C@@H]3CC[C@@]21C`, the Potency is reported as 10.5 µM (active). In the case of `O=C1c2c(O)cc(O)cc2O[C@H](c2cc(O)c(O)c(O)c2)[C@H]1O`, the “viability (% of DMSO)” value is reported as 151% (inactive). In the case of `O=C1c2ccccc2-[n+]2ccc3c([nH]c4ccccc43)c21`, the Potency is reported as 1.48 µM (active). With `CC=C(C)C(=O)O[C@H]1C(C)=C[C@]23C(=O)[C@@H](C=C(CO)[C@@H](O)[C@]12O)[C@H]1[C@@H](C[C@H]3C)C1(C)C` the Potency was 26.4 µM (active). In the case of `COc1ccc(-c2oc3c(CC=C(C)C)c(OC4O[C@H](CO)[C@@H](O)[C@H](O)[C@@H]4O)cc(O)c3c(=O)c2OC2O[C@@H](C)[C@H](O)[C@@H](O)[C@@H]2O)cc1` (stereo not given in full), the Potency is reported as 16.6 µM (active). In the case of `CO[C@H]1C=CC=C(C)C(=O)NC2=CC(=O)C(NCCN(C)C)=C(C[C@@H](C)C[C@H](OC)[C@@H](O)[C@@H](C)C=C(C)[C@@H]1OC(N)=O)C2=O`, the Potency is reported as 0.0093 µM (active). For `CC(=O)O[C@]1(C(C)=O)CC[C@@H]2[C@@H]3C[C@H](C)C4=CC(=O)CC[C@]4(C)[C@H]3CC[C@@]21C`, the Potency was 14.8 µM (active). In the case of `CC(C)[C@H](CO)Nc1nc(Nc2ccc(C(=O)O)c(Cl)c2)c2ncn(C(C)C)c2n1`, the Potency is reported as 23.5 µM (active). With `NS(=O)(=O)c1cccc2c1C(=O)c1cccc(O)c1C2=O` the Potency was 0.662 µM (active). In the case of `CCOC(CN1C(=O)[C@](CC(=O)Nc2ccc(C)cc2)(NC(=O)Nc2ccc(C)cc2)c2ccccc21)OCC`, the Potency is reported as 26.4 µM (active). In the case of `CN1CCN(CCOc2cc(OC3CCOCC3)c3c(Nc4c(Cl)ccc5c4OCO5)ncnc3c2)CC1`, the Potency is reported as 4.18 µM (active). With `Oc1ccc(C2CCN(c3ccnc4ccccc34)CC2)cc1O` the Potency was 14.8 µM (active). With `O=C(O)c1cc(O)c2c(c1)C(=O)c1cccc(O)c1C2=O` the “viability (% of DMSO)” value was 151% [at 92.2 µM] (inactive). For `CC(C)OC(=O)C(C)(C)Oc1ccc(C(=O)c2ccc(Cl)cc2)cc1`, the Potency was 26.4 µM (active). In the case of `CC(=O)Oc1cc2c(s1)CCN(C(C(=O)C1CC1)c1ccccc1F)C2` (stereo not given), the Potency is reported as 1.32 µM (active). In the case of `COc1cccc(-c2cc(=O)c3ccccc3o2)c1N`, the Potency is reported as 1.32 µM (active). For `COc1ccc(-c2nc(N3CCOCC3)c3sc(CN(C)c4ncc(C(=O)NO)cn4)cc3n2)cn1`, the “viability (% of DMSO)” value was 2.47% (inactive). In the case of `Clc1ccc(-c2nc3sccn3c2C=NOCc2ccc(Cl)c(Cl)c2)cc1`, the “viability (% of DMSO)” value is reported as 152% (inactive). With `Cn1cc(C=C2C(=O)Nc3cccnc32)c2ccccc21` the Potency was 10.5 µM (active). With `C[C@H](NC(=O)C(=O)Nc1ccccc1C(C)(C)C)C(=O)N[C@@H](CC(=O)O)C(=O)COc1c(F)c(F)cc(F)c1F` the “viability (% of DMSO)” value was 111% (inactive). For `Cc1cccc(Nc2nc(-c3ccncc3)cs2)c1`, the Potency was 18.7 µM (active).
